# The campaign covered roughly 360,000 compounds. About 11,000 (3.1%) were called active. Inconclusive results (about 4%) are left out. For the sample, actives were picked, then their nearest neighbours and some compounds at random. A number with no mark means an inactive call. Calls come from the whole dose curve; as a rule, active = well fitted inhibition curve with a large enough effect; inconclusive = small, poorly fitted or top-dose-only effect; inactive = no such curve, though single readings can be large or run the other way.
# Biological target: Schistosoma mansoni thioredoxin glutathione reductase (TGR) (UniProt Q962Y6)
# Assay: qHTS Assay for the Inhibitors of Schistosoma Mansoni Peroxiredoxins; note: nearly all actives have a fitted effect of over 60% in size
# Settings: purified TGR, DTNB reduction, TNB absorbance 405 nm; series mostly up to 114 µM; activity change, negative = inhibition: at the top concentration
# Summary of the method: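 Kinetic colorimetric format: TGR-catalysed, NADPH-driven DTNB reduction monitored via TNB absorbance. Enzyme dispensed at 20 nM; compound exposure 15 min at room temperature before reaction start.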
# % is set by controls: 0 for no effect and ±100 for the full control effect; potency is the fitted concentration of half-maximal effect.
SMILES,"activity change, negative = inhibition",Potency
NC(=O)C1CCN(C(=O)/C(=C/c2ccco2)NC(=O)c2ccccc2)CC1,-24.6%,
Cc1cc(C)cc(NC(c2nnc(-c3cccc(F)c3)o2)c2ccc(F)cc2Cl)c1 (centres undefined),-1.07%,
CCCCCn1c(CCCNC(=O)c2ccccc2OC)nc2ccccc21,-3.99%,
NC(=O)CC[C@@H]1NC(=O)[C@H](CO)NC(=O)c2cc([N+](=O)[O-])cc(I)c2NCC[C@@H](C(N)=O)NC1=O,-32.7%,
Cc1csc2nc(COC(=O)c3ccc(NC(=O)COc4ccccc4F)cc3)cc(=O)n12,2.87%,
CCOc1ccc(S(=O)(=O)Nc2ccc3oc4c(c3c2)CC(C)CC4)cc1 (centres undefined),5.54%,
Cc1cccc(C(=O)Nc2ccc(C(=O)N/N=C/c3cccc(C)n3)cc2)c1,-5.22%,
CN(Cc1ccccn1)Cc1nc(-c2ccc(Cl)cc2)no1,,28.2 µM (active)
COc1ccc(S(=O)(=O)n2nc(C)c(S(=O)(=O)N3CCCCCC3)c2C)cc1,0.8%,
Cc1cnc(C(=O)Oc2cccc(Cl)c2Cl)cn1,,22.4 µM (active)
CC(C)c1ccc(NC(=O)c2ccc3c(O)c(S(=O)(=O)c4ccccc4)c(=O)[nH]c3c2)cc1,8.62%,
Cc1nnc(SCC(=O)NC2CCCC2)s1,4.15%,
COc1ccc(C)cc1NC(=O)CCc1c(C)nn(-c2ccc(N3CCOCC3)nn2)c1C,-3.54%,
N#CC1=C(N)Oc2c(c(=O)oc3ccccc23)C1c1ccccc1OC(=O)c1cccs1 (centres undefined),-28.1%,
COC(=O)C1=C(C)NC2=C(C(=O)c3ccccc32)C1c1ccc(-c2ccc(C(=O)O)cc2)o1 (centres undefined),,20 µM (active)
C=Cc1ccc(Cn2c(C(=O)O)c(CNC3CCCC3)c3ccc(C)cc32)cc1,-1.48%,
COc1ccccc1-c1cc2nc(C)c(CCC(=O)NC3CCCCC3)c(C)n2n1,1.98%,
Cc1cccc(-n2c(O)c(C=Nc3ccccc3N)c(=O)[nH]c2=O)c1,-31.6%,
Cc1ccc(CNC(=O)C2(C(F)(F)F)C/C(=C\Cc3ccccc3)CCCO2)o1 (centres undefined),,20 µM (active)
COc1cc(Cl)c(C)cc1NC(=O)CSc1nnc(-c2ccco2)n1CC(C)C,,25.1 µM (active)
O=c1cc(CO)oc(C(Nc2cccc(C(F)(F)F)c2)c2ccccn2)c1O (centres undefined),,11.2 µM (active)
O=C(CSc1nc(=O)[nH]c2c1CCCC2)Nc1cc(C(F)(F)F)ccc1Cl,-0.322%,
Cc1ccc(CN2CCC(CNC(=O)c3cnn(-c4ccc(C)cc4)c3C3CCN(C(=O)OC(C)(C)C)CC3)CC2)cc1,-11.7%,
CC1CCN(CC(=O)c2c[nH]c3ccccc23)CC1,2.55%,
O=C(CN1CCN(S(=O)(=O)c2cc(Cl)ccc2Cl)CC1)c1ccc(O)c(O)c1,,17.8 µM (active)

SMILES,"activity change, negative = inhibition",Potency
COc1cc(C(=O)NCCc2csc3nc(-c4ccccc4C)nn23)cc(OC)c1OC,-4.46%,
COc1cccc(C2C(C(=O)Nc3ccc(C)cc3C)=C(C)Nc3c(C(=O)Nc4ccccc4)cnn32)c1 (centres undefined),-6.99%,
COc1ccc(/C=C2/SC(=O)N(CCCCCC(=O)Nc3ccccc3C(=O)O)C2=S)cc1,-1.67%,
O=C(Nc1cc(C(F)(F)F)ccc1Cl)c1ccc2c(c1)CCN2S(=O)(=O)c1ccccc1,3.48%,
CCOC(=O)c1ccc(NC(=O)CCS(=O)(=O)c2ccc3c(c2)oc(=O)n3C)cc1,8.54%,
Cc1cccc(C(=O)Nc2nnc(Cc3c[nH]c4ccccc34)s2)c1,-26.9%,
NS(=O)(=O)c1cccc(NC(=O)COC(=O)/C=C/c2ccco2)c1,,6.31 µM (active)
COc1cc2c(cc1OC)CC1(CCCCC1)N=C2,2.45%,
CCOc1ccc(N2C(=O)CSC2=NC#N)cc1,-3.07%,
CCN(CC)c1ccc(NS(=O)(=O)c2cc(-c3cc(C)no3)ccc2C)c(C)c1,-22.1%,
Cc1cc(C)cc(NC(=O)CCCc2nc(-c3ccccc3Cl)no2)c1,6.16%,
Cc1nccn1CCCNC(=O)CC1C(=O)NCCN1Cc1ccc(Cl)c(F)c1 (centres undefined),-32.5%,
O=C(CSc1nc2cc3c(cc2c(=O)n1CCC1=CCCCC1)OCO3)NCc1ccco1,10.1%,
CCc1cc2c(cc3c(=O)n(CC(=O)NCc4cccc(Cl)c4)nc(CC)n32)s1,4.93%,
COc1ccc(OC)c(NC(=O)CSC2=Nc3ccccc3C3=NC(CC(=O)NCCc4ccccc4)C(=O)N23)c1 (centres undefined),-2.58%,
CC(C)=C1C2CCC1C1C(=O)N(NC(=O)c3ccco3)C(=O)C21 (centres undefined),5.25%,
COc1ccccc1C(=O)NN1C(=O)C2C3C=CC(O3)C2C1=O (centres undefined),,17.8 µM (active)
COc1ccc(CN2CCC(n3nccc3NC(=O)CCCc3ccccc3)CC2)cc1C,5.46%,
O=C(CCC(=O)N1CC2CCCN2c2ccccc21)NCc1ccccc1Cl (centres undefined),-1.42%,
CC1CCN(c2nc3ccc(C(=O)N4CCN(c5ccccc5)CC4)cc3s2)CC1,2.12%,
Cc1cccc(OCCSc2nc3ccc(NC(=O)COc4ccccc4C)cc3s2)c1,-8.79%,
CCN(CC)c1ccc(NC(=O)CN2CCN(CC(=O)Nc3ccc(Cl)cc3)CC2)cc1,0.407%,
Cc1noc2ncnc(NCc3ccccc3Cl)c12,-1.77%,
Cc1ccc(NC(=O)C2CCCN2C(=O)OCc2ccccc2)cc1C (centres undefined),-10.2%,

# Reference: PubChem BioAssay AID485364 (National Center for Advancing Translational Sciences (NCATS), 2010)
